Results on eight compounds are retold here after PubChem BioAssay (Tox21).

SMILES strings stand for the structures. Inconclusive results are not listed. A number with no mark means an inactive call. Calls of active or inactive are those of the source. Unless noted, calls follow the shape of the dose curve; as a rule, active = well fitted curve in the direction sought with a large enough effect in the repeat runs; inconclusive = weak or mixed curves; inactive = no such curve, though single readings can be large; an effect the other way counts as inactive or inconclusive.

Test [1] concerns the target Aryl hydrocarbon receptor (Homo sapiens) (UniProt P35869). The test is described as follows: qHTS assay to identify small molecule that activate the aryl hydrocarbon receptor (AhR) signaling pathway (AID 743085). Also: nearly all actives have a fitted effect of over 15% in size. Also: potency is read from the fitted curve at half-maximal effect.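 As to activation: HG2L7.5c1 human HepG2 liver cells with stably integrated DRE-driven firefly reporter; series mostly up to about 70 µM.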 Put shortly: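 Reporter assay in engineered HepG2 line HG2L7.5c1, whose plasmid carries twenty dioxin responsive elements upstream of firefly luciferase. Treatment lasted 24 h at 37C; ONE-Glo luminescence gauged induction.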
On the technique in general: Quantitative high-throughput screening tests each substance at several concentrations.

Test [2] in a line: qHTS assay to identify small molecule that activate the aryl hydrocarbon receptor (AhR) signaling pathway - cell viability counter screen (AID 743086).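 Also: HepG2 liver cells carrying the AhR DRE luciferase reporter; series mostly up to about 70 µM; nearly all actives have a fitted effect of over 45% in size.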 Put shortly: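 HepG2-AhR-luc (HG2L7.5c1) cells, 4000/well, treated 24 h at 37 C with compound; viability measured as CellTiter-Fluor fluorescence after 30 min in the same wells as the luciferase read.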
Test [3] can be described thus: qHTS assay to identify small molecule antagonists of the peroxisome proliferator-activated receptor gamma (PPARg) signaling pathway - cell viability counter screen (AID 743194). Also: nearly all actives have a fitted effect of over 55% in size. Particulars: Potency: co-treated with 50 nM rosiglitazone unless noted. Put shortly:
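Cytotoxicity counter screen in PPARg-bla HEK293H cells, same wells as reporter assay. Compounds plus 50 nM rosiglitazone (final) for 17 h at 37 C, then viability read by CellTiter-Glo luminescence.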

A short description of test [4]: qHTS assay for small molecule agonists of the antioxidant response element (ARE) signaling pathway - cell viability counter screen (AID 743203; calls by dose curve; also: nearly all actives have a fitted effect of over 55% in size). A digest of the protocol:
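ATP content via CellTiter-Glo luminescence served as the viability measure. Cells: ARE-bla HepG2, 2,000 per well. Exposure: 16 hrs, 37C/5% CO2.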

Test [5] is described as follows: qHTS assay for small molecule activators of the heat shock response signaling pathway - cell viability counter screen (AID 743209). Also: nearly all actives have a fitted effect of over 50% in size. Put shortly: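 Compounds dissolved in DMSO were added to overnight-plated HSE-bla HeLa cells and left 5 h at 37 C. Cell viability was quantified by luminescence using CellTiter-Glo.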
Test [6] can be described thus: qHTS assay to identify small molecule agonists of the peroxisome proliferator-activated receptor delta (PPARd) signaling pathway - cell viability counter screen (AID 743211). Also: nearly all actives have a fitted effect of over 55% in size. A digest of the protocol: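 Multiplexed format: after the 2 h room-temperature LiveBLAzer B/G FRET step, CellTiter-Glo was added to the same wells. Luminescence after 30 min gave cell viability; compound exposure was 17 h at 37C.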

Test [7] can be described thus: qHTS assay to identify small molecule antagonists of the peroxisome proliferator-activated receptor delta (PPARd) signaling pathway - cell viability counter screen (AID 743213). Also: nearly all actives have a fitted effect of over 50% in size. Put shortly:
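PPARd-bla HEK293H cells (3000/well) got compound plus 300 nM L165041 agonist for 17 h at 37 C. Viability in the same wells came from CellTiter-Glo luminescence after 30 min at room temperature.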

The nature of test [8]: qHTS assay to identify small molecule agonists of the farnesoid-X-receptor (FXR) signaling pathway - cell viability counter screen (AID 743218). Also: nearly all actives have a fitted effect of over 45% in size. Put shortly:
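Quantitative HTS counter screen measuring ATP-based viability via CellTiter-Glo luminescence in HEK 293T cells carrying a UAS-driven beta-lactamase reporter, after 16 h compound exposure at 37 C.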

A short description of test [9]: qHTS assay to identify small molecule antagonists of the farnesoid-X-receptor (FXR) signaling pathway - cell viability counter screen (AID 743221; active = well fitted cell-killing curve with a large enough effect in the repeat runs, not every such curve was filed as active; also: nearly all actives have a fitted effect of over 50% in size). A digest of the protocol: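 CellTiter-Glo, 30 min RT, luminescence; same wells as the LiveBLAzer FRET read. Cells: FXR-UAS-bla HEK 293T. Treatment: compound with chenodeoxycholic acid 50 uM final, 16 h at 37 C.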
Test [10] has as its target Peroxisome proliferator-activated receptor gamma (Homo sapiens) (UniProt P37231). The test is described as follows: qHTS assay to identify small molecule agonists of the peroxisome proliferator-activated receptor gamma (PPARg) signaling pathway (AID 743094; active = well fitted activation curve with a large enough effect in the signal ratio in the repeat runs, not every such curve was filed as active; the % refers to the signal ratio). Put shortly:
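Agonism was assessed in a beta-lactamase reporter system, HEK293H cells with a stably integrated UAS-bla construct under PPARg control; the 17 h treatment at 37C preceded a 1 h room-temperature FRET substrate read.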

The target is the same in test [11]. The test is described as follows: qHTS assay to identify small molecule antagonists of the peroxisome proliferator-activated receptor gamma (PPARg) signaling pathway (AID 743191; calls by dose curve; also: series mostly up to about 63 µM; nearly all actives have a fitted effect of over 30% in size). A digest of the protocol:
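GeneBLAzer PPARg UAS-bla HEK293H cells, 5 h post-plating, exposed to compounds 17 h at 37C. LiveBLAzer B/G FRET substrate added for 1 h at room temperature; beta-lactamase reporter read by fluorescence intensity.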

Test [12] addresses Peroxisome proliferator-activated receptor delta (Homo sapiens) (UniProt Q03181). The test is described as follows: qHTS assay to identify small molecule agonists of the peroxisome proliferator-activated receptor delta (PPARd) signaling pathway (AID 743212; calls by dose curve). A digest of the protocol:
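Tox21 library screened in GeneBLAzer PPARd UAS-bla HEK293H cells. After compound treatment at 37 C, a FRET-based beta-lactamase substrate was applied for 2 h and fluorescence recorded.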

The target is the same in test [13]. The test is described as follows: qHTS assay to identify small molecule antagonists of the peroxisome proliferator-activated receptor delta (PPARd) signaling pathway (AID 743215; active = well fitted inhibition curve with a large enough effect in the signal ratio in the repeat runs, not every such curve was filed as active; the % refers to the signal ratio;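 also: cells stimulated with agonist L165041 at 300 nM final during compound exposure; series mostly up to about 62 µM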). Put shortly: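 Here, a reporter line (HEK293H, beta-lactamase under a UAS) measures PPARd signaling. Compounds are tested against agonist L165041 at 300 nM final concentration over 17 h at 37 C, with fluorescence read after substrate.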

Test [14] deals with Bile acid receptor (Homo sapiens) (UniProt Q96RI1). The test is described as follows: qHTS assay to identify small molecule agonists of the farnesoid-X-receptor (FXR) signaling pathway (AID 743220; active = well fitted activation curve with a large enough effect in the signal ratio in the repeat runs, not every such curve was filed as active; the % refers to the signal ratio; also: potency is read from the fitted curve at half-maximal effect). Put shortly:
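FXR-UAS-bla HEK 293T cells carrying a UAS-driven beta-lactamase reporter were plated for 5 h at 37C/5% CO2, then exposed to DMSO-dissolved Tox21 10K compounds for 16 h at 37C. A LiveBLAzer B/G FRET substrate was loaded for 2 h at room temperature before fluorescence reading.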

The target of test [15] is Vitamin D3 receptor (Homo sapiens) (UniProt P11473). The test is described as follows: qHTS assay to identify small molecule agonists of the vitamin D receptor (VDR) signaling pathway (AID 743222; calls by dose curve). A digest of the protocol:
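Tox21 cell reporter format: VDR-bla line, 16 h compound exposure in 5% CO2 at 37C, then fluorescence intensity after 2 h with LiveBLAzer B/G FRET substrate.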

Test [16] in a line: qHTS assay for small molecule activators of the heat shock response signaling pathway (AID 743210; active = well fitted activation curve with a large enough effect in the signal ratio in the repeat runs, with a control signal flat, not every such curve was filed as active; the % refers to the signal ratio; also: potency is read from the fitted curve at half-maximal effect;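 as to activation: HeLa cells with beta-lactamase reporter driven by heat shock elements; series mostly up to about 63 µM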). A digest of the protocol:
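Following overnight attachment, HSE-bla HeLa cells received test compounds for 5 h at 37 C; beta-lactamase activity was then detected via FRET substrate fluorescence.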

In test [17] the target is Bile acid receptor (Homo sapiens) (UniProt Q96RI1). The test is described as follows: qHTS assay to identify small molecule antagonists of the farnesoid-X-receptor (FXR) signaling pathway (AID 743217; active = well fitted inhibition curve with a large enough effect in the signal ratio in the repeat runs, not every such curve was filed as active; the % refers to the signal ratio). Put shortly:
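Test compounds are pin-transferred onto FXR-bla HEK 293T cells, then chenodeoxycholic acid is added at 50 uM final. After 16 h at 37 °C, LiveBLAzer B/G substrate is applied for 2 h at room temperature and fluorescence read.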

Test [18] addresses Vitamin D3 receptor (Homo sapiens) (UniProt P11473). The test is described as follows: qHTS assay to identify small molecule antagonists of the vitamin D receptor (VDR) signaling pathway (AID 743223; active = well fitted inhibition curve with a large enough effect in the signal ratio in the repeat runs, not every such curve was filed as active; the % refers to the signal ratio). A digest of the protocol: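 After VDR-bla cells are plated and left 4 h at 37C, DMSO-dissolved compounds and 3 nM (final) calcitriol agonist are added. Incubation continues 16 h at 37C; FRET beta-lactamase substrate then develops 2 h at room temperature.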

Test [19] is described as follows: qHTS assay for small molecule agonists of the antioxidant response element (ARE) signaling pathway (AID 743202; active = well fitted activation curve with a large enough effect in the signal ratio in the repeat runs, not every such curve was filed as active; the % refers to the signal ratio). A digest of the protocol:
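HepG2 ARE-bla cells; 16 h treatment at 37 C; FRET-based beta-lactamase fluorescence read after 2 h substrate incubation at room temperature.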
% is scaled to controls: 0 for no effect and ±100 for the full control effect.

Aryl hydrocarbon receptor (Homo sapiens), sequence (P35869 whole entry, looked up): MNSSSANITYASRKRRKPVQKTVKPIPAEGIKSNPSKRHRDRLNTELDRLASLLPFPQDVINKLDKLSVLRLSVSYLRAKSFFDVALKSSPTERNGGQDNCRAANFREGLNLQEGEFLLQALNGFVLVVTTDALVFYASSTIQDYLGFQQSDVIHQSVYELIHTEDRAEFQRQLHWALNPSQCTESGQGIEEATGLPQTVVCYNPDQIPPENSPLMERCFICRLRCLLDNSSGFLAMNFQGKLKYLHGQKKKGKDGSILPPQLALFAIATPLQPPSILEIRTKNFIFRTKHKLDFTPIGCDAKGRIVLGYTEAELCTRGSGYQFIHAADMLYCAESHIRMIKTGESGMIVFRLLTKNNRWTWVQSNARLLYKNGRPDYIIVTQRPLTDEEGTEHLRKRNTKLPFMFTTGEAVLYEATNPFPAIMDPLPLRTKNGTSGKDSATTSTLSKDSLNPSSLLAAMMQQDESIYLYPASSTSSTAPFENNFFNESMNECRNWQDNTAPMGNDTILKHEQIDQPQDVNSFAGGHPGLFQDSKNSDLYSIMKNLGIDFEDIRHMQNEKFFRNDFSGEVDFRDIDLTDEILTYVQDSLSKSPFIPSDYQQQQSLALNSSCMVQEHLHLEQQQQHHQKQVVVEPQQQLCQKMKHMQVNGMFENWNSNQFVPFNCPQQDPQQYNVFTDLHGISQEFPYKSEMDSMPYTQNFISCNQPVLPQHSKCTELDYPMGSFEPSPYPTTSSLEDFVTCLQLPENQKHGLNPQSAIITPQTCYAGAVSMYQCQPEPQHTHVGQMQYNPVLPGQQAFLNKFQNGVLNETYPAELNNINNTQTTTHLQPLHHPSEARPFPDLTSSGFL
Peroxisome proliferator-activated receptor delta (Homo sapiens), sequence (Q03181 whole entry, looked up): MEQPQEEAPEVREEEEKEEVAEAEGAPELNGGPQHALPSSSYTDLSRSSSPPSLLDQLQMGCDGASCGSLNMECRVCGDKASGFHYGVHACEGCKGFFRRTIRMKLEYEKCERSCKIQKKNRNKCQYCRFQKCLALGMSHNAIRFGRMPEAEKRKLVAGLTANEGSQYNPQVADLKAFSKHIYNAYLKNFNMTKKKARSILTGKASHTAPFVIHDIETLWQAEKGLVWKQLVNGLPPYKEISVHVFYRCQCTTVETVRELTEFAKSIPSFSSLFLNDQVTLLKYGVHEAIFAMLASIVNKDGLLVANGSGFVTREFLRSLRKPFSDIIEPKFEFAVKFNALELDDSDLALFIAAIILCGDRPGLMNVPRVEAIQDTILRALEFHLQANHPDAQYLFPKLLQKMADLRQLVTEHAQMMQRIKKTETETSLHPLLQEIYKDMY
Peroxisome proliferator-activated receptor gamma (Homo sapiens), sequence (P37231 whole entry, looked up): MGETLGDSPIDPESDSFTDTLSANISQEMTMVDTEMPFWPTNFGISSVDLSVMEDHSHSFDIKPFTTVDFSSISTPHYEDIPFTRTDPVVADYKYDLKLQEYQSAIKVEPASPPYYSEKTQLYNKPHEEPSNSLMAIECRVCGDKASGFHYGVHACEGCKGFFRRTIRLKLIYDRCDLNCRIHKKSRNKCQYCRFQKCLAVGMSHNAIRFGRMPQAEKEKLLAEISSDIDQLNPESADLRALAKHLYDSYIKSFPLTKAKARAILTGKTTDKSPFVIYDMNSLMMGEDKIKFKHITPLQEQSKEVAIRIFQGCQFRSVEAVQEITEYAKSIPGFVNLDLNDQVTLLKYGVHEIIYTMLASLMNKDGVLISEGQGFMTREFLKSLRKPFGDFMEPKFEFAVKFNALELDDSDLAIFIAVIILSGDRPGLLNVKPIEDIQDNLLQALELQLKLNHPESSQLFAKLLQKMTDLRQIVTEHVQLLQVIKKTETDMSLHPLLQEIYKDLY
Vitamin D3 receptor (Homo sapiens), sequence (P11473 whole entry, looked up): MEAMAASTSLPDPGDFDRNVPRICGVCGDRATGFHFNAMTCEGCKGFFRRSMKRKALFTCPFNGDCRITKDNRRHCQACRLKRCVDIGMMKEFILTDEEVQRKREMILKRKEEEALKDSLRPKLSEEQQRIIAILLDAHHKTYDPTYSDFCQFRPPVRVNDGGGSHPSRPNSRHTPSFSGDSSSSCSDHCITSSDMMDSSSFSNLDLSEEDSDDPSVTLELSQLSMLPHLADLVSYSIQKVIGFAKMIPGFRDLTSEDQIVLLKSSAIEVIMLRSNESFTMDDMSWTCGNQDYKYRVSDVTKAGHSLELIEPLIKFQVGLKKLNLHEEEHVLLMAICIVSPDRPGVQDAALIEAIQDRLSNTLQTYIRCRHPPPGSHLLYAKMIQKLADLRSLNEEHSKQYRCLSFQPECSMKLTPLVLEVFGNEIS
Bile acid receptor (Homo sapiens), sequence (Q96RI1 whole entry, looked up): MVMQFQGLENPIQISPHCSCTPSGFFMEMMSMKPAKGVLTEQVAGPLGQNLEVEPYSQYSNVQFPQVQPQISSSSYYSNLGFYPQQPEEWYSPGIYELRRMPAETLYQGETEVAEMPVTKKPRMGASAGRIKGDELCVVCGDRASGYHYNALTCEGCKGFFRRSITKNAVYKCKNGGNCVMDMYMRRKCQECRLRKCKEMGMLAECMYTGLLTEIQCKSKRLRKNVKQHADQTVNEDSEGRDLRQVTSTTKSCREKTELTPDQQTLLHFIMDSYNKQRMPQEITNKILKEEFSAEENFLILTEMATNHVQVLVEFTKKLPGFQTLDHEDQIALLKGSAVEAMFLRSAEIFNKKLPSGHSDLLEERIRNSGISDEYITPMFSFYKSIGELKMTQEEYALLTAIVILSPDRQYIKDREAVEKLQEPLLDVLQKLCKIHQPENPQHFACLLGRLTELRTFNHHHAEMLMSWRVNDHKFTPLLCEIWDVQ

Take `CC(=O)[O-].CC(=O)[O-].CC(=O)[O-].[Cr+3]`: the Potency result in test [1], in [2], in test [3], in test [4], in test [5] and in test [6] was “inactive” in each case. The Potency entry in test [7], in test [8] and in test [9] was “inactive” each time.

As to `CCC(C)c1cccc(C(C)CC)c1O` (configuration not stated), the Potency entry in [1], in [10], in test [11], in test [3], in test [4] and in [5] was “inactive” each time. In addition, the Potency entry in test [6], in test [12], in [7], in test [13], in [8] and in test [14] was “inactive” throughout. For the same compound, the Potency result in test [9] and in [15] was “inactive” each time.

For `CC1=C2C[C@H]3[C@@H](CC=C4C[C@@H](O)CC[C@@]43C)[C@@H]2CC[C@]12O[C@@H]1C[C@H](C)CN[C@H]1[C@H]2C`, the Potency entry in [1], in [10], in [3], in [4], in test [5] and in test [16] was “inactive” throughout. Besides, the Potency result in [13], in test [17], in test [9], in test [15] and in test [18] was “inactive” throughout. Also, in test [14], the Potency is 10.7 µM (active).

On to `CC(Cc1ccccc1)N(C)Cc1ccco1` (configuration not stated), for which the Potency result in test [11], in test [3], in test [19], in test [4], in test [5] and in [16] was “inactive” throughout. The Potency result in test [6], in test [12], in test [7], in test [13], in test [17] and in [8] was “inactive” throughout. The Potency entry in test [9], in test [15] and in test [18] was “inactive” each time.

Consider `Nc1c(Cl)c(Cl)c(Cl)c(Cl)c1Cl`, for which the Potency in [1] is 50.5 µM (active). The Potency entry in test [2], in [4], in test [16], in [6] and in test [9] was “inactive” each time.

Take `Clc1c(Cl)c(Cl)c(Cl)c(Cl)c1Cl`: the viability change, negative = cytotoxic is 3.05% [at 8.47 µM] in test [2], 3.6% [at 8.36 µM] in test [4], 0.753% [at 6.26 µM] in [7] and 24.1% [at 5.95 µM] in test [8]. Further, the activity change, negative = cytotoxicity in test [3] is -5.6% [at 5.95 µM, co-treated with 50 nM rosiglitazone]; in test [6], 0.119% [at 5.95 µM]; in [9], 10.7% [at 5.95 µM]. Moreover, the values for the activation in test [19] and in test [16] were -2.23% [at 8.36 µM] and -2.21% [at 5.95 µM], respectively. Also, the ratio activity, negative = inhibition in [13] was -0.823% [at 6.26 µM]. In addition, in [18], the activity change, negative = inhibition is 0.227% [at 6.95 µM].

Take `NC1CCC(CC2CCC(N)CC2)CC1` (configuration not stated): the Potency entry in test [2], in test [10], in test [3], in [19], in [4] and in test [5] was “inactive” each time. For the same compound, the Potency result in test [16], in [6], in test [7], in [13], in [17] and in test [14] was “inactive” throughout.

As for `CN1CCc2cc3c(cc2C1O)OCO3` (configuration not stated), the Potency entry in test [1], in test [3], in test [4], in test [5], in [6] and in [8] was “inactive” each time. Further, the Potency entry in [9] was “inactive”. Besides, the Potency in test [16] is 39.1 µM (active).
